From the antibiotic and cytotoxicity screens of Wong et al. (2023)
The campaign covered roughly 39,000 compounds. About 500 (1.3%) were called active. The full list was thinned out, with actives kept by preference.

What follows are compounds tested on S. aureus RN4220 (assay: growth inhibition call (relative growth <= 0.2)). Conditions: 50 µM.
`NS(=O)(=O)c1ccc(Cl)cc1[N+](=O)[O-]` was tested, and the growth inhibition call was “inactive”.
For `C[C@H]1CN([C@@H](C)CO)C(=O)Cc2cc(NS(C)(=O)=O)ccc2O[C@H]1CN(C)S(=O)(=O)c1ccccc1`, the growth inhibition call was “inactive”.
In the case of `Cc1ccnc(NC(=O)Cn2cnc3c2c(=O)n(C)c(=O)n3C)c1`, the growth inhibition call is reported as “inactive”.
With `Nc1ccn([C@@H]2O[C@H](CO)[C@@H](O)C2(F)F)c(=O)n1` the growth inhibition call was “inactive”.
For `COc1cccc(NC(=O)N2C[C@H](O)COC[C@H]3O[C@@H](CC(=O)NCc4ccccc4F)CC[C@@H]32)c1`, the growth inhibition call was “inactive”.
With `CC(=O)C1C(=O)C=C(C)OC1=O` (configuration not stated) the growth inhibition call was “inactive”.
`Cn1c(-c2ccccc2)c[nH]c1=S` was tested, and the growth inhibition call was “inactive”.
In the case of `CN(C)CC(=O)N[C@H]1CC[C@@H](CC(=O)O)O[C@H]1CO`, the growth inhibition call is reported as “inactive”.
For `C[C@H](CO)N1C[C@H](C)[C@@H](CN(C)Cc2ccc(Oc3ccccc3)cc2)Oc2ccc(NS(=O)(=O)c3cccs3)cc2C1=O`, the growth inhibition call was “inactive”.
For `CCCSc1nc(N[C@@H]2C[C@H]2c2ccc(F)c(F)c2)c2nnn([C@@H]3C[C@H](OCCO)[C@@H](O)[C@H]3O)c2n1`, the growth inhibition call was “active”.
With `Cc1ccc(S(=O)(=O)N(C)C[C@H]2Oc3c(NS(=O)(=O)c4ccc(F)cc4)cccc3C(=O)N([C@@H](C)CO)C[C@H]2C)cc1` the growth inhibition call was “inactive”.
With `C[C@@H]1CN([C@H](C)CO)C(=O)c2cccc(NC(=O)Nc3cccc4ccccc34)c2O[C@@H]1CN(C)C(=O)Nc1cccc2ccccc12` the growth inhibition call was “inactive”.
In the case of `CO[C@@H](CN(C)C(=O)Nc1ccc(C(F)(F)F)cc1)[C@H](C)CN(Cc1ccccc1Cl)[C@@H](C)CO`, the growth inhibition call is reported as “inactive”.
For `Cc1noc(C)c1CO`, the growth inhibition call was “inactive”.
For `COc1ccc(S(=O)(=O)Nc2ccc3c(c2)C(=O)N([C@H](C)CO)C[C@@H](C)[C@@H](CN(C)C(=O)C2CCCCC2)OCCCC[C@@H](C)O3)cc1`, the growth inhibition call was “inactive”.
With `Cc1cn([C@@H]2C[C@@H](O)[C@H](CO)O2)c(=O)[nH]c1=O` the growth inhibition call was “inactive”.
With `COc1ccc(NC(=O)Nc2ccc3c(c2)C(=O)N([C@@H](C)CO)C[C@@H](C)[C@@H](CN(C)S(=O)(=O)c2cn(C)cn2)O3)cc1` the growth inhibition call was “inactive”.
With `O=C1CCNc2cc3ccccc3cc21` the growth inhibition call was “active”.
For `COc1ccc(S(=O)(=O)N(C)C[C@@H]2Oc3c(NC(=O)C4CC4)cccc3C(=O)N([C@@H](C)CO)C[C@@H]2C)cc1`, the growth inhibition call was “inactive”.
In the case of `CCOC(=O)CC1=NNC(=N)SC1`, the growth inhibition call is reported as “inactive”.
With `OCC(CO)NC1CC(O)(CO)C(O)C(O)C1O` (configuration not stated) the growth inhibition call was “inactive”.
For `CN(C)CCCNC(=O)C[C@@H]1CC[C@@H]2[C@H](COc3ccc(NC(=O)c4cccc(F)c4)cc3C(=O)N2C)O1`, the growth inhibition call was “inactive”.
In the case of `O=C1CN(N=Cc2ccc([N+](=O)[O-])o2)C(=O)N1`, the growth inhibition call is reported as “active”.
`O=C(NCCN1CCOCC1)[C@@]1(Cc2ccccc2)N=C(c2ccc(OCCCO)cc2)O[C@H]1c1ccccc1` was tested, and the growth inhibition call was “inactive”.
`COc1cc(Cl)ccc1Oc1ccc(Cl)cc1Cl` was tested, and the growth inhibition call was “inactive”.
In the case of `Cc1c(-c2c(-c3ccc(F)o3)sc3ncnc(O[C@H](Cc4ccccc4OCc4ccnn4CC(F)(F)F)C(=O)O)c23)ccc(OCCN2CCN(C)CC2)c1Cl`, the growth inhibition call is reported as “active”.
With `COc1ccc(S(=O)(=O)N(C)C[C@@H]2Oc3ccc(NS(C)(=O)=O)cc3C(=O)N([C@H](C)CO)C[C@@H]2C)cc1` the growth inhibition call was “inactive”.
With `C[C@@H]1CN([C@H](C)CO)C(=O)Cc2cc(NC(=O)C3CCCCC3)ccc2O[C@@H]1CN(C)Cc1ccc(C(F)(F)F)cc1` the growth inhibition call was “inactive”.
`C=C[C@H]1CCC=C2C(=O)CCC[C@@H]21` was tested, and the growth inhibition call was “inactive”.
With `CCCC(=O)Nc1ccc2c(c1)OC[C@@H](C)N(C(=O)Cc1cccnc1)C[C@@H](C)[C@H](OC)CN(C)C2=O` the growth inhibition call was “inactive”.
In the case of `COC(=O)C[C@@H]1CC[C@H]2[C@@H](COC[C@@H](O)CN2S(=O)(=O)c2ccc(F)cc2)O1`, the growth inhibition call is reported as “inactive”.
For `O=C(/C=c1/nc2c([nH]c1=O)=NON2)c1ccccc1`, the growth inhibition call was “active”.
`CC1(C)S[C@H]2[C@@H](NC(=O)[C@@H](NC(=O)N3CCN(S(C)(=O)=O)C3=O)c3ccccc3)C(=O)N2[C@@H]1C(=O)O` was tested, and the growth inhibition call was “active”.
With `Nc1nnc(-c2ccno2)o1` the growth inhibition call was “inactive”.
For `CNC[C@@H]1Oc2cc(C#CCN(C)C)ccc2S(=O)(=O)N([C@@H](C)CO)C[C@@H]1C`, the growth inhibition call was “inactive”.
With `CN(CC(=O)Nc1ccc(F)cc1F)S(=O)(=O)c1ccc2c(c1)c(=O)n(C)c(=O)n2C` the growth inhibition call was “inactive”.
For `O=C(C[C@H]1CC[C@@H]2[C@H](COC[C@@H](O)CN2C(=O)Nc2ccc(C(F)(F)F)cc2)O1)NCCc1ccncc1`, the growth inhibition call was “active”.
With `C[C@H](CO)N1C[C@H](C)[C@H](CN(C)S(=O)(=O)c2ccc(Cl)cc2)Oc2c(NC(=O)C3CCOCC3)cccc2C1=O` the growth inhibition call was “inactive”.
In the case of `CC(NCCCc1cccc(C(F)(F)F)c1)c1cccc2ccccc12.Cl` (configuration not stated), the growth inhibition call is reported as “active”.
With `O=P(O)(O)C(Sc1ccc(Cl)cc1)P(=O)(O)O` the growth inhibition call was “inactive”.
In the case of `C[C@@H]1CN([C@@H](C)CO)C(=O)c2cc(NC(=O)CCC(F)(F)F)ccc2O[C@@H]1CN(C)Cc1ccc(Oc2ccccc2)cc1`, the growth inhibition call is reported as “inactive”.
For `C[C@H](CO)N1C[C@H](C)[C@H](CN(C)CC2CC2)OCCCC[C@H](C)Oc2ccc(NC(=O)Nc3ccc(C(F)(F)F)cc3)cc2C1=O`, the growth inhibition call was “inactive”.
In the case of `NC(=O)c1cc[n+](CC2=C(C(=O)O)N3C(=O)[C@@H](NC(=O)Cc4cccs4)[C@H]3SC2)cc1`, the growth inhibition call is reported as “active”.
`COc1ccc(CN(C)C[C@H]2OCCCC[C@H](C)Oc3ccc(NS(=O)(=O)c4c(C)noc4C)cc3C(=O)N([C@@H](C)CO)C[C@@H]2C)cc1` was tested, and the growth inhibition call was “inactive”.
With `COCC#Cc1ccc2c(c1)O[C@H](CN(C)S(=O)(=O)c1ccc(C)cc1)[C@H](C)CN([C@@H](C)CO)S2(=O)=O` the growth inhibition call was “inactive”.
In the case of `COc1ccc(CNC(=O)C[C@@H]2C[C@H]3c4cc(NC(=O)NC5CCCC5)ccc4O[C@H]3[C@@H](CO)O2)cc1`, the growth inhibition call is reported as “inactive”.
With `C[C@@H]1CCCCO[C@@H](CN(C)C(=O)Nc2cccc3ccccc23)[C@H](C)CN([C@H](C)CO)C(=O)c2cc(NS(=O)(=O)c3ccccc3)ccc2O1` the growth inhibition call was “inactive”.
With `C[C@@H]1CN([C@@H](C)CO)C(=O)c2cc(NC(=O)Nc3ccc(C(F)(F)F)cc3)ccc2O[C@H]1CN(C)Cc1ccc(-c2ccccc2)cc1` the growth inhibition call was “inactive”.
In the case of `C[C@H](CO)N1C[C@H](C)[C@@H](CN(C)C(=O)Nc2ccc(C(F)(F)F)cc2)OCc2cnnn2CCCC1=O`, the growth inhibition call is reported as “inactive”.
With `CC(C)=CCCC1(C)C=Cc2c(O)c3c(c(CC=C(C)C)c2O1)OC12C(=CCCC1C(C)(C)OC2(CC=C(C)C(=O)O)C(=O)O)C3=O` (configuration not stated) the growth inhibition call was “active”.
`COc1cccc(C(=O)Nc2ccc3c(c2)C(=O)N(C)[C@@H]2CC[C@H](CC(=O)NCC4CC4)O[C@@H]2CO3)c1` was tested, and the growth inhibition call was “inactive”.
`CN(C)C1C(O)=C(C(N)=O)C(=O)C2(O)C(O)=C3C(=O)c4c(O)ccc(Cl)c4C(O)C3CC12.Cl` (configuration not stated) was tested, and the growth inhibition call was “inactive”.
With `C[C@@H]1CN([C@H](C)CO)C(=O)c2cccc(NC(=O)Nc3ccc(C(F)(F)F)cc3)c2O[C@@H]1CN(C)C(=O)NC1CCCCC1` the growth inhibition call was “inactive”.
`O=C(C[C@@H]1CC[C@H]2[C@@H](COC[C@H](O)CN2S(=O)(=O)c2ccccc2)O1)N[C@H]1CCN(Cc2ccccc2)C1` was tested, and the growth inhibition call was “inactive”.
`COc1ccc(S(=O)(=O)N(C)C[C@@H]2Oc3cc(C4=CCCC4)ccc3S(=O)(=O)N([C@@H](C)CO)C[C@H]2C)cc1` was tested, and the growth inhibition call was “inactive”.
In the case of `COc1ccc(cc1)CN1CC[C@]2(CC1)CN([C@H](CO)c1[nH]c3cc(ccc3c12)OC)C(=O)Nc1ccc(cc1)F`, the growth inhibition call is reported as “inactive”.
For `C[C@@H]1CN([C@@H](C)CO)S(=O)(=O)c2ccc(C#CCN(C)C)cc2O[C@@H]1CN(C)C(=O)C1CCCCC1`, the growth inhibition call was “inactive”.
For `C[C@H]1CN([C@@H](C)CO)C(=O)CCCn2nncc2CO[C@@H]1CN(C)C(=O)Nc1cccc(C(F)(F)F)c1`, the growth inhibition call was “inactive”.
For `O=C(C[C@H]1CC[C@@H]2[C@H](COC[C@H](O)CN2S(=O)(=O)c2ccc(Cl)cc2)O1)NCC1CCCCC1`, the growth inhibition call was “active”.
For `Cc1ccc(S(=O)(=O)Nc2ccc3c(c2)C(=O)N([C@@H](C)CO)C[C@H](C)[C@@H](CN(C)Cc2ccc(C(F)(F)F)cc2)OCCCC[C@H](C)O3)cc1`, the growth inhibition call was “inactive”.
`OCCc1ccc2c(c1)OCO2` was tested, and the growth inhibition call was “inactive”.
For `Cc1ccc(S(=O)(=O)Nc2ccc3c(c2)C(=O)N([C@H](C)CO)C[C@@H](C)[C@@H](CN(C)C(=O)CCC(F)(F)F)OCCCC[C@H](C)O3)cc1`, the growth inhibition call was “inactive”.
For `C[C@H](CO)N1C[C@H](C)[C@H](CN(C)C(=O)Nc2ccc(C(F)(F)F)cc2)Oc2c(NS(C)(=O)=O)cccc2C1=O`, the growth inhibition call was “inactive”.
For `O=C(Nc1ccc(Br)cc1)c1ccc(N2C(=O)c3ccc(C(=O)Nc4ccc(Br)cc4)cc3C2=O)cc1`, the growth inhibition call was “inactive”.
For `NCC1OC(OC2C(N)CC(N)C(OC3OC(CO)C(O)C(N)C3O)C2O)C(O)C(O)C1O.O=S(=O)(O)O` (configuration not stated), the growth inhibition call was “inactive”.
`C[C@H]1CN([C@@H](C)CO)C(=O)c2cc(NC(=O)CCN3CCOCC3)ccc2O[C@@H]1CN(C)Cc1ccc2c(c1)OCO2` was tested, and the growth inhibition call was “inactive”.
For `C[C@@H]1CCCCO[C@H](CN(C)C(=O)CCC(F)(F)F)[C@@H](C)CN([C@@H](C)CO)C(=O)c2cc(NS(=O)(=O)c3ccc(F)cc3)ccc2O1`, the growth inhibition call was “inactive”.
In the case of `COc1ccc(NC(=O)Nc2cccc3c2O[C@@H](CN(C)C(=O)Nc2ccc(C(F)(F)F)cc2)[C@@H](C)CN([C@@H](C)CO)C3=O)cc1`, the growth inhibition call is reported as “inactive”.
For `C[C@H]1CN([C@@H](C)CO)C(=O)c2cc(NC(=O)Nc3ccc(C(F)(F)F)cc3)ccc2O[C@H]1CN(C)Cc1ccccc1`, the growth inhibition call was “active”.
For `O=C(Nc1ccccc1)c1ccccc1O`, the growth inhibition call was “active”.
With `CC1(C)SC2C(N3C(=O)C(c4ccccc4)NC3(C)C)C(=O)N2C1C(=O)[O-].[K+]` (configuration not stated) the growth inhibition call was “active”.
`O=C(O)[C@@H]1C(=CCO)O[C@H]2CC(=O)N12` was tested, and the growth inhibition call was “inactive”.
